Laboratory results reported in PubChem BioAssay.
The other results are listed elsewhere or left out. Calls of active or inactive are those of the source.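 Rule for the calls, unless noted: active = membrane potential signal moves up or down beyond 5 SD from buffer-only wells, on both duplicate plates; inactive = the rest.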

Tests used:
[1] = nonspecific voltage dye response without TRPC6 – cell-based, parental HEK293, counter-screen for TRPC6 modulator project, confirmation (AID 488924); conditions: parental HEK293, membrane potential dye fluorescence; at 10 µM
[2] = membrane potential response modulators in host HEK293 cells – cell-based, second counter-screen, parental HEK293, membrane potential dye, counter-screen for TRPC6 modulator project, confirmation (AID 488926;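 active = membrane potential signal drops by more than 5 SD from the mean control signal, in both duplicate plates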;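 for inhibition: plate controls were acetylcholine ECmax control wells for no effect and buffer only wells for full effect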); conditions: parental HEK293, membrane potential dye fluorescence, at 10 µM, after compound, maximal acetylcholine stimulation; hits give high values
[3] = system: Transient receptor potential cation channel subfamily C member 4 (mouse); assay: off-target membrane potential effects via mouse TRPC4 – cell-based, HEK293 TRPC4/mu-opioid, membrane potential dye, selectivity assay for TRPC6 modulator project, confirmation (AID 488927;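 active = membrane potential signal moved up or down beyond 5 SD of buffer control wells, in both duplicate plates, actives on both sides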;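 for percent change from control (negative = decrease, positive = increase): plate controls were assay buffer wells for no effect and DAMGO maximal-effect wells for full effect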); conditions: membrane potential fluorescence, at 10 µM
[4] = system: TRPC4 (transient receptor potential cation channel C4), mouse; assay: DAMGO-evoked mouse TRPC4 response blockade – cell-based, second screen, HEK293 TRPC4/mu-opioid, membrane potential dye, selectivity assay for TRPC6 modulator project, confirmation (AID 488928;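 active = drop in membrane potential signal beyond 5 SD of the control wells in both duplicate plates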;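 note: TRPC4 counter screen for TRPC6 hits run under conditions tuned for TRPC6 not TRPC4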); conditions: membrane potential dye fluorescence, at 10 µM, stimulated with maximal-effect DAMGO; hits give high values
[5] = target: Short transient receptor potential channel 6 (Mus musculus) (UniProt Q61143); assay: mouse TRPC6 channel activators, confirmation, HEK293 cells, membrane potential dye, duplicate (AID 488961;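 active = ratio signal rise beyond 5 SD above unstimulated control wells' mean, seen in both duplicate runs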;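 for activation: plate controls were buffer EC0 wells for no effect and acetylcholine ECmax response for full effect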); conditions: HEK293-TRPC6 membrane potential dye fluorescence, FDSS, at 10 µM; hits give high values
Short transient receptor potential channel 6 (Mus musculus), sequence (Q61143 whole entry, looked up): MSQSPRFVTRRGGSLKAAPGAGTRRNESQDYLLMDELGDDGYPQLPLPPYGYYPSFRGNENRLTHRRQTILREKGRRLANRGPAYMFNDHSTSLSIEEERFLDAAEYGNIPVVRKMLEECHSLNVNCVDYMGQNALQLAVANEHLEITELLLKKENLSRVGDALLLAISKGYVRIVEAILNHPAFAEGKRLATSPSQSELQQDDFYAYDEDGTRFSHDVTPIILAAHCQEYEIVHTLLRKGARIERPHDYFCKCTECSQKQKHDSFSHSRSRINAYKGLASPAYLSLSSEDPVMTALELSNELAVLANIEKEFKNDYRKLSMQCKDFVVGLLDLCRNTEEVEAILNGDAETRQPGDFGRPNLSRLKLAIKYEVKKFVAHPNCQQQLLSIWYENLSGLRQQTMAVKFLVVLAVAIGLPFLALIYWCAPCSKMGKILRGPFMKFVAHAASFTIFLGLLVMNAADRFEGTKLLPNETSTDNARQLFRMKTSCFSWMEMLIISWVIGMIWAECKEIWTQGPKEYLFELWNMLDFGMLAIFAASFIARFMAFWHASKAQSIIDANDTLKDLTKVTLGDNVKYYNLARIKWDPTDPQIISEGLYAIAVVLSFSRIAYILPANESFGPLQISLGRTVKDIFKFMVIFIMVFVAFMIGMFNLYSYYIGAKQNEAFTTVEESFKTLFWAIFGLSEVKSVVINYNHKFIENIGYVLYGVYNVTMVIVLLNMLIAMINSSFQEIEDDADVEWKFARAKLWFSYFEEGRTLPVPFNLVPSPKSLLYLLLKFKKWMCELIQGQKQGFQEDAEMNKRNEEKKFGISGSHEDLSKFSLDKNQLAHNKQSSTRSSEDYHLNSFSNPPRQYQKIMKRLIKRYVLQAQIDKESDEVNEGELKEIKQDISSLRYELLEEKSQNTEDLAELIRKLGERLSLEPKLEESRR

[6] = target: Short transient receptor potential channel 6 (Mus musculus) (UniProt Q61143); assay: blockers of TRPC6 cation channel activity – HEK293 cells, membrane potential dye, duplicate, confirmation (AID 488960;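 active = fluorescence ratio falls more than 5 SD below the full-stimulation control mean, in both duplicate runs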;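 for inhibition: integrated fluorescence ratio of peak minus minimum over baseline after agonist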); conditions: ACh-evoked depolarization, at 10 µM; hits give high values
[7] = target: Potassium voltage-gated channel subfamily KQT member 1 (Homo sapiens) (UniProt P51787); assay: blockers of human KCNQ1 channel – cell-based, Tl flux, duplicate, confirmation (AID 588353;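 active = primary screen active, with duplicate mean exceeding buffer control mean plus 3 SD of buffer wells, cut at about 28% in these data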;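 note: 0% = buffer control ratio and 100% = XE991 inhibitor control ratio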); conditions: KCNQ1 cell line, FluxOR thallium flux fluorescence, at 10 µM, hits give high values
Potassium voltage-gated channel subfamily KQT member 1 (Homo sapiens), sequence (P51787 whole entry, looked up): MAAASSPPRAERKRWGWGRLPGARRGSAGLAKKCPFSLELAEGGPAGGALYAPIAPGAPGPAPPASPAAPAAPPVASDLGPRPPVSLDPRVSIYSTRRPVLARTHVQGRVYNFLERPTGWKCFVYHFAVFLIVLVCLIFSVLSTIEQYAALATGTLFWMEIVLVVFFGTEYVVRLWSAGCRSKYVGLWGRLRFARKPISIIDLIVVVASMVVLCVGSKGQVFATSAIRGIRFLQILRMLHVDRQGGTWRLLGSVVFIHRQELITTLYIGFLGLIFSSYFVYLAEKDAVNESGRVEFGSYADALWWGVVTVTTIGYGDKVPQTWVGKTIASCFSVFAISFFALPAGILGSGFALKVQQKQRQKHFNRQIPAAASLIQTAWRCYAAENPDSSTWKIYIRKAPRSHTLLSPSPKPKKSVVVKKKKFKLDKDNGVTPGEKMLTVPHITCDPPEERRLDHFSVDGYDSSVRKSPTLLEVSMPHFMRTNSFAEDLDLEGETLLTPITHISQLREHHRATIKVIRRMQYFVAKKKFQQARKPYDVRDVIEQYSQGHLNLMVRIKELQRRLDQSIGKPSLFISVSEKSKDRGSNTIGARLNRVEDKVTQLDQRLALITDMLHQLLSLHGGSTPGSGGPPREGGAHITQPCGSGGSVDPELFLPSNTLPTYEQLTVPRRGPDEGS

[8] = nonspecific activity in CHO-K1 cells without KCNQ1 – parental CHO cells, Tl flux, counter-screen for KCNQ1 inhibitor project (AID 588366;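 active = mean of duplicate thallium-flux fluorescence ratios in parental host cells more than 5 SD below the buffer control mean, cut at about 0.38 in these data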;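 note: ratio is peak minus minimum fluorescence divided by baseline fluorescence; actives read low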); conditions: parental CHO-K1, FluxOR thallium flux fluorescence ratio; at 10 µM; hits give low values; zero means no signal rise above baseline
[9] = target: Potassium voltage-gated channel subfamily KQT member 2 (Rattus norvegicus) (UniProt O88943); assay: block of rat KCNQ2 potassium channel – cell-based, selectivity assay for KCNQ1 inhibitor project (AID 651746;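 active = mean percent inhibition of the KCNQ2 thallium signal more than 5 SD above the buffer-only control wells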;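 note: KCNQ2 expressed in CHO cells; 0% = buffer control wells and 100% = XE-991 inhibitor control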); conditions: KCNQ2 cells, FluxOR thallium flux fluorescence, at 10 µM; hits give high values
Potassium voltage-gated channel subfamily KQT member 2 (Rattus norvegicus), sequence (O88943 whole entry, looked up): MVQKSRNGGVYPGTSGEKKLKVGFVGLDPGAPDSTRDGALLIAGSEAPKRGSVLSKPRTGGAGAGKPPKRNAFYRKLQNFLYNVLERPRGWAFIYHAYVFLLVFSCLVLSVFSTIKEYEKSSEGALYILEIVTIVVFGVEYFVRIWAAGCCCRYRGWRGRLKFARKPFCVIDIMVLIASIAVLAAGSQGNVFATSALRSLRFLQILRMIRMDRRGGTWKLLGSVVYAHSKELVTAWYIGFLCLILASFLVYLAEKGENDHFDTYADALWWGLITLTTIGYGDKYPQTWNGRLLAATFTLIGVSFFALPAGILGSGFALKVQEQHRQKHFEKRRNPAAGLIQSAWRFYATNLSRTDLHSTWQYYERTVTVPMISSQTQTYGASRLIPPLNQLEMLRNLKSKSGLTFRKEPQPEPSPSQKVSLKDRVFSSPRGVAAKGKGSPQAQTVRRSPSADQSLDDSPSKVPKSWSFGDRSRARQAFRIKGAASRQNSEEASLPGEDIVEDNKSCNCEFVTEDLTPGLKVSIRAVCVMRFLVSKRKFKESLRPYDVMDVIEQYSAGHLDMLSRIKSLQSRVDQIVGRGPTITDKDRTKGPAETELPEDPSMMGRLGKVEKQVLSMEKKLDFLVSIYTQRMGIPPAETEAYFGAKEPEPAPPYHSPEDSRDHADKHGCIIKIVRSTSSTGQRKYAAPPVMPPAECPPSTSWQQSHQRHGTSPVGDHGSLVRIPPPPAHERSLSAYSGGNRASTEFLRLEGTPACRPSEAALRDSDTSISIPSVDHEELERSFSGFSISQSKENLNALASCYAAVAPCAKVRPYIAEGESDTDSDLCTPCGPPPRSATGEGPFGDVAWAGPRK

[10] = target: Potassium voltage-gated channel subfamily E member 1 (Homo sapiens) + Potassium voltage-gated channel subfamily KQT member 1 (Homo sapiens) (UniProt P15382+P51787); assay: block of human IKs channel complex – CHO-K1 cells, thallium flux, FluxOR, selectivity assay for KCNQ1 inhibitor project (AID 652147;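 active = mean percent inhibition of duplicate wells above the buffer-only control mean plus 3 SD of those controls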;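 note: 0% = buffer only wells and 100% = XE-991 inhibitor control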); conditions: KCNQ1/KCNE1 cells, FluxOR thallium flux fluorescence, at 10 µM; hits give high values
Potassium voltage-gated channel subfamily E member 1 (Homo sapiens) + Potassium voltage-gated channel subfamily KQT member 1 (Homo sapiens), sequence (P51787 whole entry, looked up): as the sequence (P51787 whole entry, looked up) above

CN1CCN(/N=C/c2ccc(-c3ccc([N+](=O)[O-])cc3)o2)CC1
inactive: outcome [2]
active: membrane potential signal change [1] 407% | percent change from control (negative = decrease, positive = increase) [3] 65.5% | inhibition [4] 43.5% | activation [5] 158%

CCCCN(C)CCCNC(=O)c1cc(-c2cccs2)nc2ccccc12
active: percent change from control (negative = decrease, positive = increase) [3] -13% | inhibition [4] 65.5%
inactive: outcome [1] | outcome [2] | outcome [6] | outcome [5]

CCN(CC)S(=O)(=O)c1ccc(N2CC(C(=O)NCc3cccnc3)CC2=O)cc1 (centres undefined)
inactive: outcome [1] | outcome [2] | outcome [3] | outcome [4] | outcome [6] | outcome [5]

O=C1c2ccccc2C(=O)c2c1cccc2N1CCN(CCO)CC1
active: membrane potential signal change [1] -367% | inhibition [2] 64% | percent change from control (negative = decrease, positive = increase) [3] -80.5% | inhibition [4] 60% | inhibition [6] 78.5%
inactive: outcome [5]

CC(NC(=S)Nc1ccc(OC(F)F)cc1)c1ccc(F)cc1 (centres undefined)
active: percent change from control (negative = decrease, positive = increase) [3] -14.5%
inactive: outcome [1] | outcome [2] | outcome [4] | outcome [6] | outcome [5]

COC(=O)c1ccc(NC(=O)CSc2nnc(-c3ccncc3)n2C)cc1
inactive: outcome [2] | outcome [4] | outcome [6]
active: membrane potential signal change [1] 292% | percent change from control (negative = decrease, positive = increase) [3] 35.5% | activation [5] 116%

CC(C)(C)n1nnnc1C(c1ccc2ncccc2c1)N1CCSCC1 (centres undefined)
inactive: outcome [1] | outcome [2]
active: percent change from control (negative = decrease, positive = increase) [3] 19% | inhibition [4] 33% | inhibition [6] 84% | activation [5] 140%

CN(CC(=O)Nc1ccccc1[N+](=O)[O-])Cc1ccc(Br)cc1
active: inhibition [4] 29%
inactive: outcome [1] | outcome [2] | outcome [3] | outcome [6] | outcome [5]

COc1ccc(C(=O)C2CCCN(Cc3cccn3-c3ccccn3)C2)c(C)c1 (centres undefined)
inactive: outcome [1] | outcome [5] | fluorescence ratio (Tl flux) [8] 0.496
active: inhibition [2] 140% | percent change from control (negative = decrease, positive = increase) [3] -17.5% | inhibition [4] 99% | inhibition [6] 107% | inhibition [7] 41.5% | inhibition [9] 89% | inhibition [10] 39.5%

Cc1ccc(NC(=S)N(CCCN2CCCC2)Cc2cccn2Cc2ccc(Cl)cc2)cc1
active: inhibition [4] 47.5%
inactive: outcome [1] | outcome [2] | outcome [3] | outcome [6] | outcome [5]

O=S(=O)(c1cccc(Cn2nnc(-c3ccc(F)cc3)n2)c1)N1CCOCC1
inactive: outcome [1] | outcome [2] | outcome [3] | outcome [4] | outcome [6] | outcome [5]
